In the supplement of paper PMC13094657:
± gives the standard deviation of the averaged measurements.

Assays:
[1] = tested on: MDA-MB-231; test: cell viability relative to vehicle unstimulated control (fraction); higher = more viable cells; settings: pre-treatment time: 18 h then 24 h IFNg/TNF
[2] = tested on: MDA-MB-231; test: kynurenine production, fold change vs DMSO IFNg/TNF control; higher = more kynurenine produced (less inhibition); settings: pre-treatment time: 18 h then 24 h IFNg/TNF
Procedure, shortened: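 After trichloroacetic acid and p-dimethylaminobenzaldehyde treatment, supernatants were read at 492 nm, with 0–100 μM standards. These came from MDA-MB-231 cells (7 × 10^4/well, 96-well plates) pre-treated 18 h with natural products in 0.1% DMSO and then exposed 24 h to IFNγ (1 U/ml) and TNF (6.25 ng/ml) at 37°C. Values for kynurenine production are fold changes over same-plate cytokine-stimulated vehicle wells, averaged over duplicate plates in the first screening round.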
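For cell viability relative to vehicle unstimulated control in this document: viability of the cells left after supernatant collection, read with Deep Blue dye added for 4 h, as absorbance at 570 nm minus 600 nm.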

Row | SMILES | cell viability [1] | kynurenine production [2]
1 | CC[C@@H](C(=O)[C@@H](C)[C@@H](O)[C@H](C)CCc1ccc(C)c(O)c1C(=O)O)[C@H]1O[C@](CC)([C@H]2CC[C@](O)(CC)[C@H](C)O2)C[C@@H]1C [Lasalocid (sodium)] (compound dose: 10 uM) | 0.865 ± 0.04 | 0.37 ± 0.0038
2 | COc1ccc2cc3[n+](cc2c1OC)CCc1cc2c(cc1-3)OCO2 [Berberine] (compound dose: 10 uM) | 0.8829 ± 0.0012 | 0.807 ± 0.11
3 | C[C@H]1[C@H](C)CC[C@]2(C(=O)O[C@@H]3O[C@H](CO[C@@H]4O[C@H](CO)[C@@H](O[C@@H]5O[C@H](C)[C@H](O)[C@@H](O)[C@H]5O)[C@H](O)[C@H]4O)[C@@H](O)[C@H](O)[C@H]3O)CC[C@]3(C)C(=CC[C@@H]4[C@@]5(C)C[C@@H](O)[C@H](O)[C@@](C)(CO)[C@@H]5CC[C@]43C)[C@H]12 [Asiaticoside] (compound dose: 10 uM) | 0.831 ± 0.1 | 0.85 ± 0.17
4 | CC(C)=C/C=C1\O[C@@H]2CC(C)=CC(=O)[C@@H]2[C@]1(C)O [Bisabolangelone] (compound dose: 10 uM) | 0.907 ± 0.0022 | 0.711 ± 0.12
5 | CC(C)C1=CC(=O)C(C)(C2C(O)CC3(C)C4CC=C5C(CCC(OC6OC(CO)C(O)C(O)C6OC6OC(C)C(O)C(O)C6O)C5(C)C)C4(C)C(=O)CC23C)O1 (stereo not given) [Picfeltarraenin IB] (compound dose: 10 uM) | 1.02 ± 0.067 | 0.771 ± 0.23
6 | C=C(C)[C@@H]1CC[C@]2(C)CC[C@]3(C)[C@H](CC[C@@H]4[C@@]5(C)CCC(=O)C(C)(C)[C@@H]5CC[C@]43C)[C@@H]12 [Lupenone] (compound dose: 10 uM) | 0.9789 ± 0.0076 | 0.898 ± 0.16
7 | CC(C)=CC/C=C(\C)[C@H]1CC[C@]2(C)[C@@H]1[C@H](O)C[C@@H]1[C@@]3(C)CC[C@H](O[C@@H]4O[C@H](CO)[C@@H](O)[C@H](O)[C@H]4O[C@@H]4O[C@H](CO)[C@@H](O)[C@H](O)[C@H]4O)C(C)(C)[C@@H]3CC[C@]12C [Ginsenoside Rg5] (compound dose: 10 uM) | 0.906 ± 0.032 | 0.876 ± 0.12
8 | CC(=O)OC[C@H]1O[C@@H](OC[C@H]2O[C@@H](OC(=O)[C@]34CCC(C)(C)C[C@H]3C3=CC[C@@H]5[C@@]6(C)CC[C@H](O[C@@H]7OC[C@H](O)[C@H](O)[C@H]7O[C@@H]7O[C@H](CO)[C@@H](O)[C@H](O)[C@H]7O)C(C)(C)[C@@H]6CC[C@@]5(C)[C@]3(C)CC4)[C@H](O)[C@@H](O)[C@@H]2O)[C@H](O)[C@@H](O)[C@@H]1O[C@@H]1O[C@@H](C)[C@H](O)[C@@H](O)[C@H]1O [Acanthopanaxoside B] (compound dose: 10 uM) | 1.095 ± 0.0013 | 1.01 ± 0.17
9 | CC(CCC(OC1OC(CO)C(O)C(O)C1OC1OC(CO)C(O)C(O)C1O)C(C)(C)O)C1CCC2(C)C3CC=C4C(CCC(OC5OC(CO)C(O)C(O)C5O)C4(C)C)C3(C)C(O)CC12C (stereo not given) [Mogroside III-E] (compound dose: 10 uM) | 1.08 ± 0.013 | 0.996 ± 0.3
10 | O=C(O)C1=CO[C@@H](O[C@@H]2O[C@H](CO)[C@@H](O)[C@H](O)[C@H]2O)[C@@H]2C(CO)=CC[C@H]12 [Geniposidic acid] (compound dose: 10 uM) | 1.02 ± 0.015 | 0.715 ± 0.065
